Data on 39 compounds can be found in PubChem BioAssay AID651692 (Broad Institute, 2012).

Measured potencies and affinities stand elsewhere. Activity calls are given as the source filed them.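 How the source made its calls: active means fitted half-maximal concentration for loss of cell signal no higher than twice the top valid tested concentration; inconclusive means flat curve at 30 to 70% inhibition, or poor fit; inactive means flat within 30%, signal rise, or potency above limit.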

A short description of this assay: cytotoxicity toward MDA-MB-231 breast cancer cells – cell-based, CellTiter-Glo luminescence, cherry-pick, cytotoxicity control for RAD54 inhibitor project, dose response (AID 651692).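 Further: more negative values mean stronger loss of viable cell signal.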 The following applies: MDA-MB-231 viability, 24 h; series mostly up to 26 µM. For orientation: ATP-based viability assays read luminescence as a measure of living cells.
For `CN1CCN(CC(=O)Nc2nc(-c3c[nH]c4ccccc34)cs2)CC1`, the call was inactive.
On to `COc1ccc(Nc2nc(NCC3CCCO3)c3ccccc3n2)c(OC)c1` (centres undefined), for which the compound was classed as inactive.
For `CN(C)CCCNc1nc2cc(-c3ccccc3)sc2c(=O)n1C` the value was “inactive”.
For `CCCN1CCN(CCCNC(=S)Nc2ccc3nc(N4CCN(CC)CC4)cc(C)c3c2)CC1`, the result was inactive.
Then `N=c1c(C(=O)NCCN2CCOCC2)cc2c(=O)n3ccccc3nc2n1CCCN1CCOCC1`, with “inactive”; and `COc1cc2nc(NCCCN3CCN(C)CC3)n3nc(-c4ccccc4)nc3c2cc1OC`, with “inactive”.
Regarding `CCN(CC)CCn1c2ccccc2c2nc3ccccc3nc21`, the result was inactive.
For the compound `CN1CCN(c2ccc(CNC(=O)C3Cc4c(-c5ccc(Cl)cc5)ccnc4O3)cc2)CC1` (centres undefined), the call was inactive.
Then `COc1ccc2c(c1)c1ncn(CCN3CCCC3)c(=O)c1n2C`, with “inactive”; and `CN(C)CCNC(=O)c1c(NC(=O)c2ccccc2)sc2c1CCCC2`, with “inactive”.
On to `CCN1CCN(c2cc(C)c3cc(NC(=S)NCCCN4CCc5ccccc5C4)ccc3n2)CC1`, for which the result was inactive.
For `COc1ccccc1NC(=O)Cn1nnc2sc3c(c2c1=O)CC(C)(C)OC3` the value was “inactive”.
With `CCOC(=O)c1cnc2c(C)cc(Cl)cc2c1NCCCN1CCOCC1`, the call was inactive.
For `COc1ccc(OC)c(Nc2nc(NCCO)c3ccccc3n2)c1` the value was “inactive”; for `Cc1cccc2cc3c(N)c(C#N)sc3nc12`, “inactive”.
Then `CCOC(=O)c1cnc2ccc(OC)cc2c1Nc1ccc(N2CCN(C)CC2)cc1`, with “inactive”.
Turning to `CSc1nc(SCC(N)=O)c2c3c(sc2n1)CN(C)CC3`, the outcome was inactive.
For `O=C(Nc1cccc(Cl)c1)c1cc(S(=O)(=O)N2CCOCC2)cs1` the value was “inactive”.
Then `Cc1ccc(S(=O)(=O)NCCCNS(=O)(=O)c2ccccc2[N+](=O)[O-])cc1`, with “inactive”; and `Cc1ccc(-c2nc(NCCCO)c3ccccc3n2)cc1`, with “inactive”; and `CCCCN(CC)CCCNC(=S)Nc1ccc2nc(N3CCN(CC)CC3)cc(C)c2c1`, with “inactive”.
For `OCCN1CCN(c2ncnc3sc(-c4ccccc4)cc23)CC1`, the compound was called inactive.
Take `CCN(CC)CCNc1ccc(CO)c2oc3ccccc3c(=O)c12`: the outcome was inactive.
For `CCc1nc(Nc2ccncc2)c2oc3ccccc3c2n1` the value was “inactive”; for `COc1ccc(CCn2c(=N)c(C(=O)NCCN3CCOCC3)cc3c(=O)n4cccc(C)c4nc32)cc1OC`, “inactive”; for `CN(C)CCNC(=O)c1cccc(-c2cnc3c(NC=O)cc(-c4ccc(S(C)(=O)=O)cc4)cn23)c1`, “inactive”.
On to `Cc1nc2ccccc2c2oc(C(=O)NCCN3CCN(C)CC3)cc12`, for which the compound was called inactive.
On to `CC(CCCN1CCCC1)Nc1ccnc2cc(Cl)ccc12` (centres undefined), for which the result was inactive.
Take `COc1cc(NCCCNC(C)C)c2nccc(C)c2c1`: the outcome was inactive.
As for `Cc1cc(-c2cc(NC=O)c3ncc(-c4cccc(C(=O)NCCN(C)C)c4)n3c2)cc(C)c1O`, the compound was classed as inactive.
Turning to `CCN(CC)CCn1c2ccc(Cl)cc2c2nc(C)sc21`, the compound was classed as inactive.
For `O=C(Nc1cccc(Br)c1)c1cc(S(=O)(=O)N2CCOCC2)cs1` the value was “inactive”; for `C=CCc1ccccc1OCC(O)CN1CCN(CCN2C(=O)c3cccc4cccc(c34)C2=O)CC1` (centres undefined), “inactive”; for `Cc1cc(Nc2ccc3c(c2)OCCO3)c2cccc(C)c2n1`, “inactive”.
For `CCCN(CCC)CCCNC(=O)c1cc2c(=O)n(C)c3ccccc3c2n1C` the value was “inactive”.
Then `COc1ccc(Cl)c2sc(N(CCN(C)C)C(=O)C3=COCCO3)nc12`, with “inactive”; and `Cc1ccc(-c2nc(NCCN(C)C)c3ccccc3n2)cc1`, with “inactive”; and `CCOC(=O)c1c(C)n(C)c2ccc(OCC(O)CN3CCN(C)CC3)cc12` (centres undefined), with “inactive”.
Turning to `COc1cccc(-c2cnc3c(NC(C)=O)cc(-c4cccc(C(=O)NCCN(C)C)c4)cn23)c1`, the result was inactive.
